Results reported in PubChem BioAssay (NCI).
Compounds without any hit were thinned out: in the full panel of roughly 79,000, 15% have a hit. The source made the active and inactive calls. Cut-off read from the data, not from the text of the source: active = growth inhibition above about 70%; inactive = the rest.

Experiment: NCI Yeast Anticancer Drug Screen. Data for the bub3 strain (AID 167)
Conditions: S. cerevisiae bub3 mutant strain, at 50.0 µM, hits give high values
Method in brief: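 Whole-cell yeast assay. The mutant strain was incubated with compounds, and growth inhibition was determined by comparison with vehicle-treated cells.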

Row | Structure (SMILES) | growth inhibition
1 | Cc1cccc(NC(=O)C(Cl)Cl)n1 | -1.95% (inactive)
2 | COC(=O)c1nc(=S)[nH]c(C(=O)OC)c1C(=O)c1cccc2ccccc12 | -5.5% (inactive)
3 | CC(=N/N(C)c1ccccc1)/C(C)=N/N(C)c1ccccc1 | 4.35% (inactive)
4 | O=C(C(=Nc1ccccc1)C(=Nc1ccccc1)C(=O)c1ccccc1)c1ccccc1 | 15.3% (inactive)
5 | CCc1c(NCCO)c(C(=O)NCCO)c2nc3ccccc3n2c1NCCO | -7.3% (inactive)
6 | O=C1OC(=O)C2C1C1C=CC2C1(c1ccccc1)c1ccccc1 (centres undefined) | 25.5% (inactive)
7 | CC(=O)OCC1OC(n2cnc3c(N)ncnc32)C(O)C1O (centres undefined) | 4.5% (inactive)
8 | Clc1cccc(C2N3CCCCC3[C@@H]3c4[nH]c5ccccc5c4CCN23)c1 (some centres undefined) | 10.9% (inactive)
9 | CC1(C)SCCNC1=O | 15.8% (inactive)
10 | O=C1NC(=Nc2ccccc2Cl)SC1C(=O)Nc1ccc([N+](=O)[O-])cc1[N+](=O)[O-] (centres undefined) | 7.6% (inactive)
11 | CCSCC1C(=O)C23C(O)C1CCC2C12COC3(O)C(O)C1C(C)(C)CCC2O (centres undefined) | 2.4% (inactive)
12 | CC(C)(C)NC(=S)N/N=C/c1ccccn1 | 89.7% (active)
13 | N#CC(C(=O)O)C1(c2ccccc2)CCCCC1 (centres undefined) | 1.1% (inactive)
14 | CC(C)(C)c1cc(-c2c3nc(c(-c4cc(C(C)(C)C)cc(C(C)(C)C)c4)c4ccc([nH]4)c(-c4cc(C(C)(C)C)cc(C(C)(C)C)c4)c4nc(c(-c5cc(C(C)(C)C)cc(C(C)(C)C)c5)c5ccc2[nH]5)C=C4)C=C3)cc(C(C)(C)C)c1 | 2.6% (inactive)
